Most compounds without a hit are left out; they make up all but 1.4% or so of the library.
Cathepsin G inh = human cathepsin G inhibitors, primary screen, biochemical, pooled compound mixtures, AMC fluorescence | purified enzyme, AMC-tetrapeptide fluorescence | 0.2% of 62,000 active | inhibition, % at 5 µM (by protocol) | P08311 | AID 581, 2007;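 active = inhibition above 20% in each of the two mixture wells holding the compound; inactive = inhibition of 20% or less in either well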;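 note: 0% = enzyme control without mixture and 100% = blank lacking enzyme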
C1s block = complement C1s protease inhibitors, primary screen, biochemical, 10-compound mixtures. purified C1s, fluorogenic AMC substrate, pooled mixtures. AID 538, 2006. Complement C1s subcomponent (Homo sapiens), P09871. 0.16% of 62,000 active. mean inhibition % of two 10-compound mixtures (hits give high values), % at 5 µM (by protocol);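 active = inhibition above 20% in each of the two 10-compound mixture wells holding the compound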;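 note: 0% = enzyme wells lacking compound mixture and 100% = no-enzyme blank wells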
FXIIa inh mix = human factor XIIa inhibitors, primary screen, biochemical, pooled compound mixtures, fluorogenic substrate. Coagulation factor XII (Homo sapiens), P00748. purified FXIIa. inhibition, % at 5 µM. 0.2% of 62,000 active;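 note: 0% = enzyme without compound and 100% = no enzyme blank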
Target sequence (P00748 20-372 limits assumed): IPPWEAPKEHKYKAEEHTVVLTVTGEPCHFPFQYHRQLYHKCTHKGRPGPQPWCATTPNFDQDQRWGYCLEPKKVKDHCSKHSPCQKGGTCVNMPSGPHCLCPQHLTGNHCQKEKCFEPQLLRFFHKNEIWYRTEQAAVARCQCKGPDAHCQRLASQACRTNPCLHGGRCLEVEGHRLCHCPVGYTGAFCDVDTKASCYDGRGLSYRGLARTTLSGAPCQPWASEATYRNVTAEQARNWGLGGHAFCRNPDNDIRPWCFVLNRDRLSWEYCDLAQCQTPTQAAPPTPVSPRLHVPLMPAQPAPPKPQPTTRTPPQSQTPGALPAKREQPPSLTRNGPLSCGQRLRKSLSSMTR
Target sequence (P00748 373-615 limits assumed): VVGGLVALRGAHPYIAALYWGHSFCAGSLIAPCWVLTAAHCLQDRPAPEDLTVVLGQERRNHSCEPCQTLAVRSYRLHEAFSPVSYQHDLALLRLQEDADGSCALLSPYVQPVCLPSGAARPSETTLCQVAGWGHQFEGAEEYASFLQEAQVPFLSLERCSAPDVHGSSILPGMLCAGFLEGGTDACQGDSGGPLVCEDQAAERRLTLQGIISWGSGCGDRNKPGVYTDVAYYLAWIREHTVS
FXIa mix inh = FXIa protease inhibitors in compound pools, primary screen, biochemical, 10-compound mixtures; Coagulation factor XI (Homo sapiens), P03951; purified FXIa, fluorogenic substrate, pooled mixtures; inhibition, % at 5 µM; 0.19% of 62,000 active; AID 680, 2007;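 note: each value is inhibition by a whole ten-compound pool holding the compound; 0% = enzyme with no mixture and 100% = wells lacking enzyme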
PLAP act = PLAP enzyme activators, biochemical, luminescence, HTS. Alkaline phosphatase, placental type (Homo sapiens), P05187. purified PLAP enzyme, luminescent substrate read-out; hits give high values. activation fold at 20 µM. 1.2% of 96,000 active. AID 696, 2007; in the data active = activation fold above about 2
HePTP inhibitor = inhibitors of human HePTP phosphatase, primary screen, biochemical, absorbance, leukemia target; Tyrosine-protein phosphatase non-receptor type 7 (Homo sapiens), P35236; recombinant HePTP phosphatase activity, OD absorbance; inhibition, % at 20 µM; 0.64% of 110,000 active; in the data active = inhibition above about 50%;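 note: plate controls were vehicle for no effect and reference inhibitor for full effect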
* marks the source's active call; other numbers are inactive results; . = no result given; ! = not active in a repeat. Cut-off read from the data, not from the text of the source, unless noted: active = inhibition above about 20% (passing the limit was not always enough); inactive = the rest.

SMILES | Cathepsin G inh | C1s block | FXIIa inh mix | FXIa mix inh | PLAP act | HePTP inhibitor
CC(C)(C)c1ccc(/C=C2\NC(=S)NC2=O)cc1 | . | . | . | . | . | -1
O=C(Cn1cc(C(=O)C2CC2)c2ccccc21)NCc1ccc2c(c1)OCO2 | . | . | . | . | 1.1 | .
S=c1[nH]nc(Cc2ccccc2)n1Cc1ccco1 | 6 | 11 | -2 | 6 | 2.1* | 4
CCn1c(O)c(N=Nc2nc3ccccc3s2)c2ccccc21 | . | . | . | . | . | -5
O=C(/C=C/c1ccccc1)NC(=S)NNC(=O)c1cccnc1 | . | . | . | . | 1.7 | .
O=C(Nc1cccc(-c2nnn(CC(=O)N3CCc4ccccc4C3)n2)c1)C1CCC1 | 0 | -11 | 5 | 8 | 2.3* | 11
COC(=O)c1sc(N2C(=O)C(O)=C(C(=O)c3ccc(C)o3)C2c2ccc(F)cc2)nc1C (centres undefined) | 59* | 20 | 4 | 40* | 1.1 | 3
CCOC(=O)CCCCC(=O)c1[nH]c(=O)[nH]c1CSc1nc(C)cc(=O)[nH]1 | 2 | 9 | 4 | 0 | 2.2* | -1
Cc1cccc(OCC(=O)Nc2ccccc2C(C)C)c1C | . | . | . | . | . | 5
CCOC(=O)c1sc2ncn(/N=C/c3cccnc3)c(=O)c2c1C | . | . | . | . | 2.1* | .
CCOc1ccc(C(=O)N/N=C/c2ccc(-c3ccc(S(=O)(=O)Nc4ncccn4)cc3)o2)cc1 | . | . | . | . | 2.1* | .
CC(C)NC(=O)CSc1nc2ccccc2[nH]1 | . | . | . | . | . | 2
O=C1CSC(c2cn(-c3ccccc3)nc2-c2ccccc2)N1Cc1ccc(Cl)cc1 (centres undefined) | . | . | . | . | . | 74*
CCOC(=O)c1c(NC(=O)CSc2nc3ccccc3s2)sc(C)c1C | . | . | . | . | 1.1 | .
COc1cc(OC)cc(-c2nnc(Nc3nc4c(F)cccc4s3)o2)c1 | 1 | -6 | 8 | -4 | 2.6* | 36
O=C(NCC(c1cccnc1)N1CCN(c2ccc(F)cc2)CC1)c1cccc(Cl)c1 (centres undefined) | 0 | 4 | 62* | 6 | 1.3 | 6
O=C(OCCCCN1C(=O)c2ccccc2C1=O)c1n[nH]c2ccccc12 | 4 | -13 | 2 | -9 | 2* | -1
O=C(NCCCN1CCCC1=O)c1ccc(OCc2ccccc2)cc1 | . | . | . | . | 2.1* | .
O=C(c1noc2c1CCc1ccccc1-2)N1CCOCC1 | 37* | -12 | 10 | 3 | 1.2 | 8
Cc1ccc(-c2[nH]n3c(=O)cc(-c4ccc([N+](=O)[O-])cc4)nc3c2C)cc1 | . | . | . | . | . | -10
CC(Oc1ccccc1)C(=O)Nc1ccccc1I (centres undefined) | . | . | . | . | . | -1
O=C1c2ccccc2C(=O)c2c1c(O)c1ccccc1c2Nc1ccccc1 | . | . | . | . | . | -20
Cc1ccc(O)c(C2=NNC(O)(C(F)(F)F)C2)c1 (centres undefined) | . | . | . | . | 2.2* | .
CCOC(=O)c1cc(-c2ccc(/C=C3/C(=O)NC(=O)C(C#N)=C3C)o2)ccc1Cl | . | . | . | . | 1.3 | .
CCCc1nnc(NC(=O)CNc2ccc(F)cc2)s1 | -1 | -5 | 13 | -7 | 1 | 0
SMILES | Cathepsin G inh | C1s block | FXIIa inh mix | FXIa mix inh | PLAP act | HePTP inhibitor
COc1cc(/C=C2/SC(=S)NC2=O)cc(Cl)c1O | . | . | . | . | . | -7
COc1ccc(OC)c(/C=C2\C(=O)N(c3ccc(S(N)(=O)=O)cc3)N=C2C)c1 | . | . | . | . | . | 68*
COC(=O)C(=C/C=C/N(C1CCCCC1)C1CCCCC1)C(=O)OC | . | . | . | . | . | -6
CCOC(=O)N1CCN(C(=O)C(=O)Nc2ccc3nc4n(c(=O)c3c2)CCCCC4)CC1 | . | . | . | . | 1.5 | .
CC1CC(C)CN(S(=O)(=O)c2ccc(C(=O)Nc3nnc(-c4cccs4)o3)cc2)C1 (centres undefined) | 2 | 42 | 5 | 6 | 1.1 | 9
COc1cccc(NC(=O)c2cc([N+](=O)[O-])ccc2Br)c1 | . | . | . | . | . | 11
O=C(Nc1nnc(-c2cccs2)o1)c1cccc(C(F)(F)F)c1 | 5 | 7 | -19 | -1 | 2.1* | 4
O=C(c1ccco1)N1CCN(S(=O)(=O)c2ccc(S(=O)(=O)NC3CCCCC3)cc2)CC1 | 9 | 71* | 9 | 2 | 1 | 4
c1ccc2c(CCNc3ncnc4nc[nH]c34)c[nH]c2c1 | -10 | -24 | 1 | 3 | 1.7 | -14
CC(C)Sc1nc(N2CCOCC2)c2c(c1C#N)CC(C)(C)SC2 | 1 | 5 | 7 | 9 | 0.9 | 7
C/C(=N\N=C1\NC(=O)C(CC(=O)Nc2ccc(C(=O)O)cc2)S1)c1ccc([N+](=O)[O-])cc1 (centres undefined) | . | . | . | . | . | 94*
Brc1ccc(/C=N/c2ncn[nH]2)cc1 | . | . | . | . | . | -13
O=C(NCCN1CCOCC1)c1cnn2c(C(F)(F)F)cc(-c3ccc(Br)cc3)nc12 | . | . | . | . | . | -15
O=C(CCc1ccccc1)Nc1ncn[nH]1 | 11 | -1 | 9 | 5 | 2.6* | -2
O=c1/c(=C\c2cn[nH]c2-c2ccccc2)sc2nc3ccccc3n12 | . | . | . | . | . | 50*
COc1ccc(S(=O)(=O)n2nc(-c3cc(OC)c(OC)c(OC)c3)cc2N)cc1OC | 1 | 5 | 21* | 6 | . | 0
O=C(CSc1nnc(CCc2nc3ccccc3[nH]2)n1-c1ccccc1)NCc1ccco1 | 12 | 2 | -16 | -1 | 2* | 10
COc1cc(/C=C2/SC(=S)NC2=O)cc(Cl)c1OCc1ccc(Cl)cc1Cl | . | . | . | . | . | 102*
COC(=O)c1ccc(C(=O)OC)c(NC(=O)CCC(=O)O)c1 | 0 | -4 | 4 | 5 | 0.9 | 102*!
CC(C)c1ccc(C2NC(C(=O)O)CS2)cc1 (centres undefined) | . | . | . | . | 2* | .
O=C(N/N=C/c1ccco1)c1cc(C23CC4CC(CC(C4)C2)C3)[nH]n1 | . | . | . | . | . | 5
COc1ccc(S(=O)(=O)N(CC(=O)NC2CC2)C2CCCCC2)cc1Cl | 1 | -1 | -19 | 14 | 1.3 | 9
O=c1cc(-c2ccc([N+](=O)[O-])cc2)nc2cc(-c3cccc(Cl)c3)[nH]n12 | . | . | . | . | . | 78*
Cc1ccccc1CNC(=O)c1ccc(N(Cc2ccccc2)S(C)(=O)=O)cc1 | . | . | . | . | . | -2
COc1ccc([N+](=O)[O-])cc1-c1ccc(/C=N\Nc2ccc([N+](=O)[O-])cn2)o1 | . | . | . | . | . | 9
SMILES | Cathepsin G inh | C1s block | FXIIa inh mix | FXIa mix inh | PLAP act | HePTP inhibitor
CCn1c(=N)n(CC(=O)c2cc(C(C)(C)C)c(O)c(C(C)(C)C)c2)c2ccccc21 | . | . | . | . | . | 11
Cc1ccc(CS(=O)(=O)CCC(=O)NCCCN2CCCC2=O)cc1 | -1 | -28 | 22* | 7 | 1.1 | 6
O=C(NC(NC(=O)c1ccco1)c1ccc(Br)cc1)c1ccco1 | . | . | . | . | . | 104*
COc1ccc(-c2ccc(/C=C3\C(=O)NN(c4ccc(Cl)c(Cl)c4)C3=O)o2)c([N+](=O)[O-])c1 | . | . | . | . | . | 31
Cc1cc(C)c2c(c1)=C(c1sc(=S)[nH]c1O)C(=O)N=2 | . | . | . | . | . | 3
O=C(Nc1ccccc1C(=O)Nc1ccc(Cl)cc1)c1ccco1 | . | . | . | . | . | 103*
CCOc1cc(/C=C2\SC(N)=NC2=O)cc(Br)c1OS(=O)(=O)c1ccc([N+](=O)[O-])cc1 | . | . | . | . | . | 5
